Only some compounds are listed: those with a hit (about 4.1% of all), similar ones and a draw of the others.
tim23-1 inh – tim23-1 yeast growth inhibition; S. cerevisiae tim23-1 growth, BacTiter-Glo luminescence, 24 h; inhibition, % at 20 µM; actives 1.3% (n = 330,000); AID 463212;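 active = growth inhibition of the mutant yeast at or above 50%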;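 also: temperature-sensitive mutant grown at 25 °C; plate controls were DMSO-treated mutant yeast for no effect and medium wells lacking yeast for full effect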
NALP1 yeast inh – NALP1 inhibition; S. cerevisiae NALP1/ASC/caspase-1 growth, X-gal OD620, 72 h; inhibition, % at 10 µM; actives 0.61% (n = 280,000); AID 2071; in the data active = inhibition mostly above about 24%, no sharp cut-off; inactive = mostly below about 32%
tim10-1 inh – inhibits growth of tim10-1 mutant yeast. S. cerevisiae tim10-1 ts strain growth, BacTiter-Glo, 24 h. inhibition, % at 20 µM. actives 2.2% (n = 330,000);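 active = inhibition of at least 40%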;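 also: mutant grown at 25 °C; 0% = DMSO wells with yeast and 100% = wells holding no yeast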
NALP3 yeast inh – inhibitors of NALP3 inflammasome in yeast; Yeast reconstituted NLRP3/ASC/caspase-1, beta-gal luminescence, 24 h; inhibition, % at 10 µM; actives 0.39% (n = 330,000); AID 2825;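 active = inhibition of 50% or more; inactive = inhibition below 50%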;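 also: plate controls were induced DMSO wells for no effect and uninduced yeast grown without galactose for full effect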
TIM10 inh – growth inhibitors of TIM10 yeast strain; S. cerevisiae TIM10 strain growth, BacTiter-Glo luminescence, 24 h; inhibition, % at 10 µM; AID 463195; actives 1.4% (n = 330,000);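 active = inhibition of 40% or more at the single tested concentration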;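 also: wild-type TIM10 isogenic control strain grown at permissive 25 °C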
PfHsp90 yeast 2 – inhibits growth of yeast expressing Plasmodium falciparum Hsp90; AID 504621; S. cerevisiae expressing PfHsp90, BacTiter-Glo ATP, 48 h; yeast lacking PDR1 and PDR3 efflux regulators; actives 0.32% (n = 310,000); inhibition, % at 9.4 µM;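 active = every replicate shows inhibition above about 80%, whatever the replicate mean, limit read from the data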;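 also: 0% = DMSO neutral controls and 100% = 20 µM radicicol positive controls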
tim10-1 confirm – confirmation of tim10-1 mutant yeast growth inhibitors; shares compounds with tim10-1 inh; S. cerevisiae tim10-1 ts strain growth, BacTiter-Glo, 24 h; inhibition, % at 20 µM; actives 56% (n = 7,400);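 active = inhibition of yeast growth at or above a set limit in either of two repeat tests at 20 µM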;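 also: tim10-1 mutant grown at permissive 25 °C to find synthetic lethal compounds; 0% = DMSO yeast wells and 100% = medium wells without yeast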
tim10 confirm – TIM10 yeast growth inhibition, confirmed; shares compounds with TIM10 inh; S. cerevisiae tim10 strain growth, BacTiter-Glo luminescence, 24 h; inhibition, % at 10 µM; actives 63% (n = 4,600);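 active = inhibition of yeast growth at or above a set limit in either of two replicates at 10 µM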;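 also: this counterscreen used the strain with wild-type TIM10; 0% = yeast with DMSO and 100% = medium wells lacking yeast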
tim23-1 confirm – confirmation of tim23-1 mutant yeast growth inhibitors; shares compounds with tim23-1 inh; S. cerevisiae tim23-1 growth, BacTiter-Glo luminescence, 24 h; inhibition, % at 20 µM; actives 83% (n = 4,400);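 active = inhibition above about 39% in either of two replicate wells at 20 µM, limit read from the data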;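 also: temperature-sensitive tim23-1 mutant grown at 25 °C; 0% = DMSO wells with yeast and 100% = medium wells without yeast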
* marks the source's active call; other numbers are inactive results; / = no result shown.

SMILES | tim23-1 inh | NALP1 yeast inh | tim10-1 inh | NALP3 yeast inh | TIM10 inh | PfHsp90 yeast 2 | tim10-1 confirm | tim10 confirm | tim23-1 confirm
Cc1ccc(O)c(Sc2cc(C)ccc2O)c1 | 52.9* | 2.8 | 47.2* | 27.4 | 26.9 | -20.5 | 27.8 | / | 44.9*
COc1cc(/C=C/C(=O)c2ccc([N+](=O)[O-])o2)ccc1O | 95.5* | / | 96.2* | 49.1 | 96.6* | 111.7* | 97.2* | 99.1* | 99.2*
O=C(O)Cc1cn(-c2ccccc2)nc1-c1ccc(Cl)cc1 | 14.2 | -3.3 | 10.2 | 17.8 | 0.2 | 21.3 | / | / | /
O=C(Nc1cc(Cl)cc(Cl)c1)c1cccc(OC(F)F)c1 | 84.9* | -3.8 | 78.5* | 4.9 | 67.9* | / | 79.2* | 65.5* | 72.3*
COC(=O)c1ccc(/C=C(\C#N)C(=O)NC(C)c2ccccc2)cc1 (stereo not given) | 66.5* | 52.1 | 64.3* | 0.0 | 61.3* | -14.6 | 62.2* | 57.5* | 58.0*
CCOC(=O)/C=C/C(=O)Nc1ccc(Oc2ccccc2)cc1 | 54.7* | 5.1 | 49.8* | -4.2 | 33.5 | / | 49.2* | / | 65.8*
Cc1ccc(-c2cc(N)nc(-c3ccccc3)c2)cc1 | -2.0 | 18.2 | -25.8 | 23.0 | -12.8 | -0.3 | / | / | /
Cc1nc2ccc(NS(=O)(=O)c3c(F)cccc3F)cc2s1 | 21.6 | / | 9.4 | -3.4 | 3.6 | -8.8 | / | / | /
CCOC(=O)C1=C(N)Oc2ccc3ccccc3c2C1c1ccc(O)cc1 (stereo not given) | 34.5 | 2.4 | -42.5 | 13.5 | 6.1 | 0.1 | / | / | /
CCOC(=O)c1sc(-c2ccc(C(F)(F)F)cc2)nc1O | 74.0* | 31.9* | 45.6* | 1.4 | 27.1 | 105.8* | 16.7 | / | 32.4
O=[N+]([O-])c1ccc(Nc2ccccc2)c2nonc12 | 59.6* | 16.4 | 48.5* | 21.8 | 44.7* | -12.8 | 37.1* | 39.5* | 66.7*
CCc1ccc(-c2cc(C)no2)cc1S(=O)(=O)NC(C)Cc1ccco1 (stereo not given) | 34.5 | 9.7 | 25.5 | 19.0 | 16.1 | -7.1 | / | / | /
COc1cc(NC(=O)CSc2nc(C3CC3)nc3ccccc23)cc(OC)c1 | 7.7 | -1.7 | 9.4 | 17.4 | 4.5 | 44.3 | / | / | /
COc1ccc(-c2cc(C(=O)N3CCN(c4ncccn4)CC3)c3ccccc3n2)c(OC)c1 | 51.4* | 43.5 | 65.5* | 24.0 | 59.3* | -16.2 | 51.7* | 6.9 | 13.2
COc1ccc(Cn2c(=O)[nH]c3cc(C(=O)N4CCN(c5ccccc5OC)CC4)ccc3c2=O)cc1 | -0.8 | -2.0 | 1.5 | 14.5 | 5.1 | 7.8 | / | / | /
COc1ccc(NC(=O)COC(=O)C2CC(=O)N(c3ccc(C)cc3)C2)cc1 (stereo not given) | 20.8 | -3.0 | 24.5 | 18.2 | 13.4 | 29.6 | / | / | /
O=[N+]([O-])c1cccc(/C=N\N=C2c3ccccc3-c3ccccc32)c1O | 23.7 | -10.3 | 22.5 | 19.8 | 21.9 | 0.0 | / | / | /
CC(C)(C)C(=O)Nc1ccc(C(=O)OC2CCCCC2)cc1 | 50.2* | 8.0 | 41.3* | 24.7 | 38.5 | -5.2 | 27.5 | / | 42.5*
Cc1oc(=O)c(NC(=O)c2ccccc2)cc1C(=O)c1ccccc1 | 56.6* | 2.8 | 62.3* | 38.0 | 53.4* | / | 61.0* | 55.1* | 59.6*
Cc1ccc2[nH]c3c(c2c1)CN(C(=O)CN1CCN(C(=O)c2ccco2)CC1)CC3 | 12.6 | 1.6 | -28.7 | 15.3 | -10.6 | / | / | / | /
O=C(NCCOc1ccccc1)C1=CC=CN2CCS(=O)(=O)N=C12 | -3.4 | / | -6.0 | -4.8 | 8.7 | / | / | / | /
O=c1[nH]c2ccc(S(=O)(=O)N3CCCCC3)cc2[nH]1 | 3.7 | 0.3 | 1.8 | 3.2 | 5.0 | 3.2 | / | / | /
COc1ccc(-n2ncc3c(=O)n(CC(=O)NC(C)C)cnc32)cc1 | 9.3 | -4.4 | -2.4 | 9.0 | -13.3 | 8.9 | / | / | /
Cc1occc1-c1nnc(SCC(=O)Nc2ccccc2)n1C | 13.1 | 0.4 | 13.9 | 2.7 | 17.3 | 24.4 | / | / | /
COc1cc(/C=C/c2cccc[n+]2C)ccc1OCC(=O)Nc1cccc(Cl)c1 | -12.4 | 14.4 | -7.1 | 1.4 | -14.8 | 5.5 | / | / | /
SMILES | tim23-1 inh | NALP1 yeast inh | tim10-1 inh | NALP3 yeast inh | TIM10 inh | PfHsp90 yeast 2 | tim10-1 confirm | tim10 confirm | tim23-1 confirm
Cc1cccc(C(=O)OC(C)C(=O)NCC2CCCCC2)c1O (stereo not given) | -2.9 | / | -4.4 | 7.8 | -0.6 | -7.7 | / | / | /
Cc1cc(C)c(S(N)(=O)=O)c(C)c1N(C)S(=O)(=O)c1ccc(Cl)cc1 | 14.8 | 8.0 | 5.2 | 13.9 | -2.5 | 13.2 | / | / | /
COc1ccc(-c2cc(C(=O)N3CCCCCC3)c3ccccc3n2)c(OC)c1 | 54.4* | 9.3 | 41.9* | 10.4 | 22.2 | 8.5 | 21.7 | / | 48.5*
CNC(=S)/N=C/NOCc1c(Cl)cccc1Cl | 53.7* | 20.6 | 62.8* | -16.2 | 52.8* | 48.5 | 54.8* | 54.2* | 59.5*
O=[N+]([O-])c1ccc(C=Nc2cccc3ccccc23)s1 | 78.8* | 0.1 | 76.7* | 22.8 | 14.1 | 103.1* | 77.0* | / | 69.7*
COc1cccc(CN(C)C(=O)CNC(=O)c2ccc(-c3ccccc3)cc2)c1OC | 24.8 | 0.8 | -28.5 | 29.5 | 9.4 | -0.8 | / | / | /
Cn1c(/C=C/c2cccc(Br)c2)nc2ccccc2c1=O | 63.2* | 16.4 | 57.2* | 48.4 | 21.9 | -10.6 | 55.4* | / | 58.6*
Cc1ccc(C(=O)NC(C#N)=C(Cl)Cl)cc1 | 68.5* | -1.9 | 50.6* | 17.8 | 45.2* | / | 40.9* | 29.8 | 62.4*
CCOC(=O)c1sc2ncnc(N3CCN(CC)CC3)c2c1C | -3.0 | -0.5 | 3.3 | 30.1 | -1.9 | -10.2 | / | / | /
COc1ccc(/C(N)=N/OC(=O)c2cc(-c3ccccc3)nc3ccccc23)cc1 | 79.1* | 12.1 | 66.9* | 10.4 | 82.3* | 2.0 | 63.2* | 75.3* | 76.1*
COCCN(C(=O)COC(=O)CNC(=O)c1ccc(C)cc1)c1c(N)n(Cc2ccccc2)c(=O)[nH]c1=O | / | / | / | / | / | -25.6 | / | / | /
CN(C)c1ccc(N=Cc2nc(-c3ccccc3)oc2OC(=O)c2cccc(Br)c2)cc1 | 17.3 | 33.9 | 11.7 | 39.8 | 4.6 | -17.6 | / | / | /
Cc1ccc(NC(=S)NC(=O)C2CCCCC2)c(Br)c1 | 47.0 | / | 12.6 | 48.7 | 35.1 | -12.7 | / | / | /
Cc1ccc(C(=O)Nc2nnc(C3CCCCC3)s2)o1 | 51.9* | 17.8 | 46.1* | 17.6 | 23.9 | 8.6 | 35.1* | / | 44.8*
